Assay results reported in PubChem BioAssay AID652017 (The Scripps Research Institute Molecular Screening Center, 2013).
Hit rate of the full screen: of about 370,000 compounds, about 3,800 (1%) were called active. Cut-off read from the data, not from the text of the source: active = activation above about 7.8%; inactive = the rest. Many of the other results were omitted from the sample, so actives are more common in it than they were.

assay: SMARCA2 (BRM) function activators, primary screen, cell-based, luminescence, high throughput (AID 652017); conditions: MG213 cells, MMTV-luciferase reporter, dexamethasone, overnight; at 9.1 µM; stronger effect = higher value;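 note: 0% = vehicle wells and 100% = reference activator wells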

Row | SMILES | activation
1 | Cc1cc(C)c2c(c1)NP(=S)(c1ccccc1)N2 (stereo not given) | 9.88% (active)
2 | COc1cccc(C(=O)N2C[C@H]3C[C@@H](C2)c2cccc(=O)n2C3)c1 | 0.48% (inactive)
3 | O=C(N/N=C/c1c(O)n(C2CC2)c(=S)[nH]c1=O)c1ccccc1Cl | 1.16% (inactive)
4 | O=C(N/N=C/c1c(O)n(C2CC2)c(=S)[nH]c1=O)c1ccccc1 | 5.22% (inactive)
5 | COc1ccc2c(c1)NP(=S)(c1ccccc1)N2 (stereo not given) | 0.4% (inactive)
6 | NCC(O)c1ccc(O)cc1 (stereo not given) | -0.14% (inactive)
7 | Cc1ccccc1CCC[C@@H](CC1CCCCC1)CN(C)C(=O)Oc1ccccc1 | 0.55% (inactive)
8 | O=C1CC(=O)N(Cc2ccccc2)C(=O)N1CCCCCCN1C(=O)CC(=O)N(Cc2ccccc2)C1=O | 1.8% (inactive)
9 | COP(=O)(Sc1ccccc1)C(Cc1ccccc1)NC(=O)OCc1ccccc1 (stereo not given) | 0.4% (inactive)
10 | O=C(N/N=C/c1c(O)n(Cc2ccccc2)c(=O)[nH]c1=O)c1ccccc1 | 8.1% (active)
